In all, about 48,000 compounds went through this assay and about 13,000 (27%) showed an effect of 50% or more. This is one part of the list.
These compounds were tested on Wolbachia pipientis (assay: Anti-Wolbachia Cell-Based Screen). Conditions: 5 µM.
Type: functional
Parameters: scale not given: in the data most compounds retested in dose-response had high values

First: O=C1OCCN1Cc1cccc(C(F)(F)F)c1F
Second: CN1CCOC(CNCc2cccc(OCC(F)(F)F)c2)C1 (stereo not given)
The “Percent Effect” value of the first is lower: -20.92% for the first, -1.081% for the second.

Going from CCC(NC(=O)c1ccco1)c1ccccc1OCC(=O)N1CCCC1 (stereo not given) to CCC(NCc1ccccn1)c1ccccc1OCC(=O)NC (stereo not given), the “Percent Effect” value rises from 7.206% to 13.68%.

First: CCOc1ccc(NC(=O)c2oc(CC)cc2C)cc1CO
Second: CCOC(=O)CCNC(=O)N1CCOC(Cc2cccc(OC)c2)C1 (stereo not given)
The “Percent Effect” value of the first is lower: -16.02% for the first, -8.536% for the second.

First: CC(C)NC(=O)[C@@]12CCO[C@@H]1CCN(Cc1ccco1)C2.O=C(O)C(F)(F)F
Second: Cc1cc(CN2CC[C@H]3OCC[C@@]3(C(=O)NCc3ccco3)C2)no1.O=C(O)C(F)(F)F
The “Percent Effect” value of the first is higher: 113.3% for the first, -7.292% for the second.

First: O=C(NCc1ccco1)[C@@]12CCO[C@@H]1CCN(CC1CCOCC1)C2.O=C(O)C(F)(F)F
Second: O=C(O)C(F)(F)F.O=C([C@@H]1COC[C@H]2CN(CC3CC3)C[C@H]21)N1CCC(F)CC1
The “Percent Effect” value of the first is lower: -4.272% for the first, -0.2992% for the second.

Compared with O=C(NC1CC1)[C@@H]1CCO[C@@H]2CCN(C3CCCC3)C[C@H]21, CC(C)NC(=O)[C@H]1C[C@@H]2[C@@H](C1)OCCN2CC1CC1.O=C(O)C(F)(F)F is higher in “Percent Effect” value: -4.337% for the first, -2.648% for the second.

First: COc1ccc(CN2CCN(CC3CC3)[C@@H]3CS(=O)(=O)C[C@@H]32)cc1O
Second: CN(C)C(=O)N1C[C@@H]2CC[C@H](C1)N(Cc1ccc3nsnc3c1)C2
The “Percent Effect” value of the first is higher: 13.23% for the first, -1.823% for the second.

Going from CC(C)(C)c1n[nH]cc1CNC1CCC(OCC(F)(F)F)CC1.Cl (stereo not given) to CC(C)(C)c1n[nH]cc1CNC1CCC(C(F)(F)F)CC1.Cl (stereo not given), the “Percent Effect” value rises from 88.78% to 89.77%.

Compared with Cc1n[nH]cc1CNC1CCN(c2cccc(C(F)(F)F)c2)CC1, Cc1n[nH]cc1CNC1CCN(c2ccc(F)cc2)CC1.Cl is lower in “Percent Effect” value: -2.63% for the first, -3.892% for the second.

Going from Cc1n[nH]cc1CNCc1ccnc(OCC(F)(F)F)c1.Cl to FC(F)(F)Oc1cccc(CNC[C@H]2Cn3ccnc3CO2)c1, the “Percent Effect” value falls from -12.37% to -15.74%.

First: COc1ccc(-c2cc[nH]n2)cc1CNC1CCCC1
Second: CC(C)(C)c1n[nH]cc1CNC1CCC(O)CC1 (stereo not given)
The “Percent Effect” value of the first is lower: -3.837% for the first, 81.49% for the second.

First: Cc1ccc(CNCc2c[nH]nc2C(C)(C)C)c(OC2CCOC2)c1 (stereo not given)
Second: CC(C)(C)CN1CCOC[C@H]1c1nc(-c2cccc(F)c2)c[nH]1
The “Percent Effect” value of the first is higher: 13.41% for the first, 4.483% for the second.

First: CN(Cc1ccccc1)CC(C)(C)NC(=O)c1cnccn1
Second: Cc1nccnc1N1CC[C@@H](NC(=O)c2cnccn2)[C@H](O)C1
The “Percent Effect” value of the first is higher: 4.118% for the first, -17.03% for the second.

Compared with Cc1cccc(S(=O)(=O)N2CC[C@H]3[C@H]2CCN3c2ncccn2)c1.O=C(O)C(F)(F)F, Cn1cc(S(=O)(=O)N2CCCC2Cn2ccnc2)cc1C(N)=O (stereo not given) is lower in “Percent Effect” value: -3.796% for the first, -5.902% for the second.

Going from O=c1[nH]ccc2cc(-c3cc(O)cc(CCC4CCCCN4)c3)ccc12 (stereo not given) to O=C(O)c1ccc2c(CN3CCCC3)c[nH]c2c1, the “Percent Effect” value rises from -30.56% to -9.8%.

Compared with Cc1cccc(C(=O)N2CCCC2)c1NCC(=O)NC(C)(C#N)C1CC1 (stereo not given), O=C(CN1CCCNC1=O)Nc1ccccc1C(=O)C1CCCC1 is higher in “Percent Effect” value: 5.415% for the first, 8.695% for the second.

Going from CCC(CC)c1cc(CNC(=O)N2CCCC(N(C)C)C2)on1 (stereo not given) to Cc1nc(CN2CCCC(N(C)CCc3cccs3)C2)no1 (stereo not given), the “Percent Effect” value rises from -19.35% to 6.086%.

First: O=c1[nH]c(CCN2CCN(CC(F)(F)F)CC2)nc2ccccc12
Second: O=c1[nH]nc(CCCN2CCOCC2)n1Cc1cccc(F)c1
The “Percent Effect” value of the first is lower: -18.37% for the first, 102.2% for the second.

Compared with OCC1(Cc2ccc(Cl)cc2)CCN(Cc2cccnc2)CC1, Clc1ccc(CN2CCC3(CC2)CC(c2cccnc2)=NO3)cc1 is higher in “Percent Effect” value: -27.42% for the first, 114.5% for the second.

First: CC(C)C1=NOC2(CCN(Cc3c[nH]c4ccccc34)CC2)C1
Second: c1ccc(C2=NOC3(CCN(Cc4c[nH]c5ccccc45)CC3)C2)cc1
The “Percent Effect” value of the first is higher: 126.9% for the first, 122.3% for the second.

Going from CC(C)CCN1CC[C@H](c2nnc(Cc3c[nH]c4ccccc34)o2)C1 to CC(C)N1CC[C@H](c2nnc(Cc3c[nH]c4ccccc34)o2)C1, the “Percent Effect” value falls from -3.447% to -6.101%.

First: Clc1ccc(CN2CCOC[C@H](Oc3cccnc3)C2)cc1
Second: c1cncc(O[C@H]2COCCN(Cc3c[nH]c4ccccc34)C2)c1
The “Percent Effect” value of the first is lower: -8.51% for the first, 0.3938% for the second.

Going from O=C(O)c1ccc2c(CN3CCOCC3)c[nH]c2c1 to O=C(NCCN1CCOCC1)Nc1cc(F)ccc1-n1cccn1, the “Percent Effect” value falls from 6.765% to -8.933%.

Going from CC1(C)CN(Cc2nnc(-c3cccnc3)o2)CC[C@]1(C)O to CN(C)C(=O)N1C[C@@H]2CC[C@H](C1)N(Cc1nnc(-c3ccccc3)o1)C2, the “Percent Effect” value rises from -0.3969% to 137.1%.

Compared with c1cncc(C2=NOC3(CCN(Cc4c[nH]c5ccccc45)CC3)C2)c1, COCCN1CCCC2(CCN(c3nccc4ccccc34)C2)C1=O (stereo not given) is lower in “Percent Effect” value: 119% for the first, 0.09488% for the second.

Going from CCc1nnc2n1CCN(C(=O)c1csc(-c3cnn(C)c3)n1)C2 to CCc1nc(CN(C(C)=O)C2CCN(CCc3cnn(C)c3)C2)no1 (stereo not given), the “Percent Effect” value rises from -10.57% to -3.276%.

Going from CCN1C[C@H]2CCN(C(=O)C3CCCO3)CC[C@H]2S1(=O)=O (stereo not given in full) to CN(C)C(=O)N1C[C@@H]2CC[C@H](C1)N(Cc1nnc(C3CC3)o1)C2, the “Percent Effect” value rises from -2.394% to 98.65%.

Going from CN(Cc1noc(C2CC2)n1)C1CCN(CCc2cccs2)C1 (stereo not given) to Cc1nc(CN(C)C2CCN(CCc3cccs3)C2)no1 (stereo not given), the “Percent Effect” value rises from 86.2% to 100.8%.

First: CCc1nc(CN(C(C)=O)C2CCN(Cc3cnc(C)cn3)C2)no1 (stereo not given)
Second: CCc1nc(CN(C(C)=O)C2CCN(CCc3cccs3)C2)no1 (stereo not given)
The “Percent Effect” value of the first is lower: -6.946% for the first, 109.6% for the second.

Going from CC(=O)N(Cc1ncc(C)o1)C1CCN(CCc2cccs2)C1 (stereo not given) to CCc1cnc(CN(C(C)=O)C2CCN(CCc3cccs3)C2)o1 (stereo not given), the “Percent Effect” value falls from 95.79% to 1.615%.

Compared with CCn1c(C)nnc1CN(C)C1CCN(CCc2cccs2)C1 (stereo not given), Cc1nnc(CN(C)C2CCN(CCc3cccs3)C2)n1C (stereo not given) is higher in “Percent Effect” value: -15.8% for the first, 4.049% for the second.

First: CCCN1CCC(N(Cc2ncc(C)o2)C(C)=O)C1 (stereo not given)
Second: CC(C)c1cnc(CN(C)C2CCN(CCc3ccccn3)C2)o1 (stereo not given)
The “Percent Effect” value of the first is higher: 4.824% for the first, -3.925% for the second.

Compared with Cc1ccc(CCN2CCC(N(C)Cc3noc(C4CC4)n3)C2)cc1 (stereo not given), Cc1nc(CN(C)C2CCN(CCc3ccccn3)C2)no1 (stereo not given) is higher in “Percent Effect” value: 33.43% for the first, 113.1% for the second.

Going from CN(Cc1nnc(C2CC2)o1)C1CCN(CCc2cccs2)C1 (stereo not given) to CCc1nc(CN(C)C2CCN(CCc3cccs3)C2)no1 (stereo not given), the “Percent Effect” value rises from -15.6% to 104.6%.

Going from O=C(CSc1ccc2c(c1)OCCO2)NS(=O)(=O)c1cccnc1 to O=C(NCCN1CCOCC1)c1cc(-c2ccc3c(c2)CCO3)n[nH]1, the “Percent Effect” value falls from 7.646% to 2.601%.

First: Cc1ncc2c(n1)CCN(C(C(N)=O)c1ccccc1)C2 (stereo not given)
Second: CN1C[C@@H](n2cnc(-c3ccccc3)c2-c2ccccn2)C[C@H]1C(=O)O
The “Percent Effect” value of the first is higher: -10.42% for the first, -24.01% for the second.

First: CCc1nc(CN(C)C2CCN(CCn3cccn3)C2)no1 (stereo not given)
Second: CCc1nc(CN(C)C2CCN(CCc3ccccn3)C2)no1 (stereo not given)
The “Percent Effect” value of the first is higher: 113.6% for the first, 16.6% for the second.

Going from CCc1nc(CN(C)C2CCN(CCS(C)(=O)=O)C2)no1 (stereo not given) to CCc1nc(CN2CCCC(N(C)Cc3cnc(C)s3)C2)no1 (stereo not given), the “Percent Effect” value falls from 2.202% to -6.39%.

Going from CCc1nc(CN2CCCC(N(C)CCc3cccs3)C2)no1 (stereo not given) to CN1CCOC(CNCc2nc(-c3ccco3)no2)C1 (stereo not given), the “Percent Effect” value falls from 105.7% to -7.293%.

Compared with Cc1ccc(NCc2cn3c(n2)CN(Cc2ccc(C)o2)CC3)nn1.O=C(O)C(F)(F)F.O=C(O)C(F)(F)F, O=C(NCc1cccc(F)c1)Nc1ccn(CCN2CCOCC2)n1 is lower in “Percent Effect” value: -14.5% for the first, -19.73% for the second.

Compared with CN(C)C(=O)N1C[C@@H]2CC[C@H](C1)N(C/C=C/c1ccc(F)cc1)C2, CN(C)C(=O)N1C[C@@H]2CC[C@H](C1)N(Cc1nnc(-c3ccco3)o1)C2 is higher in “Percent Effect” value: 7.662% for the first, 70.33% for the second.

First: c1ccc(CN2C[C@H]3CC[C@@H]2CN(Cc2nnc(C4CC4)o2)C3)cc1
Second: c1ccc(CN2C[C@@H]3CC[C@H](C2)N(Cc2nnc(C4CC4)o2)C3)cc1
The “Percent Effect” value of the first is higher: 2.015% for the first, -6.562% for the second.

Going from CC(C1CC1)N(C)Cc1nnc(-c2ccco2)o1 (stereo not given) to c1ccc(-c2nnc(CN3C[C@@H]4CC[C@H](C3)N(CC3CCC3)C4)o2)cc1, the “Percent Effect” value rises from -0.554% to 0.05664%.

Compared with CCCOc1cccc(CNC(=O)CN2CCN(C)CC2C)c1 (stereo not given), COCCOc1cccc(CNCC2CN(C)CCO2)c1 (stereo not given) is higher in “Percent Effect” value: -6.684% for the first, 121.8% for the second.

First: CN1CCOC(CNCc2cccc(OC(F)(F)F)c2)C1 (stereo not given)
Second: COc1cccc(CNCC2CN(C)CCO2)c1 (stereo not given)
The “Percent Effect” value of the first is lower: 76.13% for the first, 98.93% for the second.

Going from CN1CCOC(CNC(=O)CCCOCCc2ccccc2)C1 (stereo not given) to O=C1O[C@@H]2CN(Cc3cccc(F)c3)C[C@@H]2N1CCCN1CCOCC1, the “Percent Effect” value rises from -8.698% to 11.87%.

First: CCCc1n[nH]c(C2CN(CCNC3CCCCC3)CCO2)n1 (stereo not given)
Second: Cc1nc(CCCN2CCOCC2)n(Cc2ccc(F)cc2)n1
The “Percent Effect” value of the first is higher: 8.814% for the first, -6.384% for the second.

Compared with COc1cc(CNc2nc(C3CC3)no2)cc(OC)c1OC, CO[C@@H]1CC[C@@H](NS(=O)(=O)c2cn(C)nc2C)[C@H]1O is higher in “Percent Effect” value: 3.811% for the first, 86.74% for the second.

First: Cc1ccc(F)cc1-n1c(CCCN2CCOCC2)n[nH]c1=O
Second: O=c1[nH]nc(CCCN2CCOCC2)n1-c1ccc(F)cc1F
The “Percent Effect” value of the first is higher: 109.2% for the first, 93.86% for the second.

Compared with O=C1CCC(=O)N1CCN1CCN(c2cc(F)ccc2F)CC1, Cc1nccn1C1CCCN(C(=O)C2=NN(C)C(=O)CC2)C1 (stereo not given) is higher in “Percent Effect” value: -16.23% for the first, -2.156% for the second.

First: Cc1nn(C)cc1S(=O)(=O)N[C@@H]1CCC[C@@H](n2ccnc2)[C@@H]1O
Second: Cc1nn(C)cc1S(=O)(=O)N[C@@H]1CC[C@@H](n2ccnc2C)[C@@H]1O
The “Percent Effect” value of the first is lower: 85.24% for the first, 99.22% for the second.

First: Cn1cc(S(=O)(=O)N2CCCC2Cn2ccnc2)cn1 (stereo not given)
Second: Cc1nn(C)cc1S(=O)(=O)N[C@@H]1CCC[C@@H](N2CCCC2)[C@@H]1O
The “Percent Effect” value of the first is lower: -1.128% for the first, 95.33% for the second.

In the case of Cc1nn(C)cc1CN1CCCn2nc(CNC(=O)C3CCC3)cc2C1, the “Percent Effect” value is reported as -11.1%.

Reference: ChEMBL document CHEMBL3988442, “University of Dundee, Small-Polar-MMV Screening Library” (2021)
